PubChem BioAssay (NCATS)
Results filed as inconclusive are left out. Active and inactive are the calls of the source. Unless noted, calls come from the whole dose curve; as a rule, active = well fitted curve in the direction sought with a large enough effect; inconclusive = small, poorly fitted or top-dose-only effect, or another doubt; inactive = no such curve, though single readings can be large; an effect the other way counts as inactive or inconclusive.

Key:
[1] = AP1 Signaling Pathway (AID 357; active = well fitted curve in either direction with a large enough effect, not every such curve was filed as active; note: % is set by controls: 0 for no effect and ±100 for the full control effect); conditions: ME-180 AP-1-bla reporter, EGF-induced, beta-lactamase ratio, 5 h; at 38 µM (top of the series)
In short: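 ME-180 cells with beta-lactamase reporter under AP-1 response element, stimulated with EC50 EGF; compounds tested in titration series, 5 h at 37 °C. CCF4 substrate added 2.5 h at room temperature; 460/530 nm emission ratio gave %activity and AC50.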

[2] = target: Cytochrome P450 1A2 (Homo sapiens) (UniProt P05177); test: p450-cyp1a2 (AID 410; calls by dose curve; note: potency is the fitted concentration of half-maximal effect)
In short: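 20nM CYP1A2 with 100uM Luciferin-ME (at Km) in 100mM KPO4; compound preincubated 10 min, NADPH regeneration added, 60 min at room temperature. Luciferin quantified by luminescence after detection reagent; normalized to 57 uM furafylline.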

[3] = NFAT Signaling Pathway (AID 444; active = well fitted curve in either direction with a large enough effect, not every such curve was filed as active;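 note: carbachol stimulus at about its EC50 of 1 µM final; % is set by controls: 0 for no effect and ±100 for the full control effect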); conditions: Jurkat NFAT-bla M1, carbachol, beta-lactamase ratio, 5 h; at 38 µM (top of the series)
In short: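 Jurkat cells with NFAT-driven β-lactamase reporter and co-expressed M1 receptor, stimulated with carbachol (final 1 uM, ~EC50), compound titration, 5 h at 37 °C. CCF4 loaded 1 h at RT; 460/530 nm ratio gave %activity and AC50.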

[4] = Stat Signaling Pathway (AID 446; active = well fitted curve in either direction with a large enough effect, not every such curve was filed as active;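 note: ME-180 cervical cancer cells given 40 pM IL-6 alongside compound; SIE-controlled beta-lactamase reporter measured as 460/530 nm FRET emission ratio; % is set by controls: 0 for no effect and ±100 for the full control effect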); conditions: ME-180 SIE beta-lactamase reporter, IL-6 stimulated, 5 h; at 38 µM (top of the series)
In short: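 ME-180 SIE-bla cells; overnight plating; cpd + IL-6 40 pM, 5 h, 37 C; LiveBLAzer 2.5 h RT; 460/530 nm emission ratio. Normalized to 300 pM IL-6 and 125 nM JAK inhibitor controls.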

[5] = target: Glucocorticoid receptor (Homo sapiens) (UniProt P04150); test: GR-GFP Redistribution (AID 450;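 active = compounds whose dose series gives a full or clear partial fitted curve of increased nuclear translocation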; note: potency is the fitted concentration of half-maximal effect); conditions: U2OS GR-GFP nuclear translocation, laser cytometry, 2 h
[6] = target: Glucocorticoid receptor (Homo sapiens) (UniProt P04150); test: GR-EFC Redistribution (AID 451; calls by dose curve; note: potency is the fitted concentration of half-maximal effect); conditions: CHO-K1 GR-EFC translocation, beta-gal luminescence, 2 h
In short: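 CHO-K1 cells expressing nuclear EA and GR-ED fragments of b-gal; compounds titrated up to 46 uM final, 2 h at 37 C. GR nuclear translocation read as complemented b-gal luminescence after 1 h RT detection.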

[7] = target: Mitogen-activated protein kinase 10 (Mus musculus) (UniProt Q61831); test: JNK3 AlphaScreen Assay (AID 530; active = well fitted curve in either direction with a large enough effect, not every such curve was filed as active;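 note: kinase came from lysate of stimulated human HepG2 cells; signal reports phosphorylation of biotinylated GST-cJun 1-79 at Ser73 with 10 µM ATP; % is set by controls: 0 for no effect and ±100 for the full control effect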)
In short: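 Pre-activated (IL-1β/TNFα) JNK3 in HepG2 lysates phosphorylates biotin-GST-cJun(1-79), 10 uM ATP; anti-phospho-cJun(Ser73) AlphaScreen read at room temperature, pH 7.6 Tris buffer. Compounds pre-incubated 15 min as titrations.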

[8] = target: 3',5'-cyclic-AMP phosphodiesterase 4B (Homo sapiens) (UniProt Q07343); test: qHTS Assay for Inhibitors of PDE-IV (AID 607; active = well fitted activation curve with a large enough effect in the main read-out, with a control signal flat, not every such curve was filed as active; note: % of control where 0% means no effect)
In short: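 ACTOne HEK293 cells carry a modified cAMP-gated CNG channel and express endogenous PDE4; plated 1000 cells/well, compounds up to 22.9 uM final. Membrane-potential dye fluorescence (ex 535/em 590) was read; parental cells received 10 uM forskolin + 100 uM RO 20-1724.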

[9] = target: Guanine nucleotide-binding protein G(i) subunit alpha-1 (Homo sapiens) (UniProt P63096); test: qHTS Assay for Inhibitors of RGS12 GoLoco Motif Activity (Green Fluorophore) (AID 879);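 note: 0% = labeled peptide with Gαi1 and full inhibition = labeled peptide alone without protein; negative values mean loss of peptide binding seen as reduced polarization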
In short: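 Fluorescence polarization assay: 50 nM Gαi1 with 10 nM FITC-labeled RGS12 GoLoco peptide in 10 mM Tris pH 7.5, 150 mM NaCl, 0.1 mM GDP, 0.05% NP40, 10 min at room temperature with compound.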

[10] = target: Cytochrome P450 3A4 (Homo sapiens) (UniProt P08684); test: qHTS Assay for Activators of Cytochrome P450 3A4 (AID 885); note: nearly all actives have a fitted effect of over 65% in size
In short: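 20nM CYP3A4 + 25uM Luciferin-PPXE (=KM), 200mM KPO4; cpd 10 min RT; NADPH regen, 60 min RT; stop w/ detection buffer, 20 min; luminescence. Normalized to 57 uM ketoconazole.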

[11] = target: Muscarinic acetylcholine receptor M1 (Rattus norvegicus) (UniProt P08482); test: qHTS Assay for Antagonists of Acetylcholine Muscarinic M1 Receptor: Kinetic Measurement of Intracellular Calcium Response (AID 943); note: nearly all actives have a fitted effect of over 75% in size
In short: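 CHO cells expressing rat M1 receptor, Fluo-4 loaded, preincubated 10 min with compound, then stimulated with EC80 carbachol (100 nM final). Kinetic calcium fluorescence over 4 min; response taken as peak over basal signal.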

[12] = target: Pyruvate kinase (Leishmania mexicana) (UniProt Q27686); test: qHTS Validation Assay for Inhibitors of Leishmania Mexicana Pyruvate Kinase (AID 945);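 note: 0% = DMSO only neutral control wells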
In short: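 An endpoint luciferase assay: 0.2 nM LmPYK E451W turns over 0.5 mM PEP with 0.1 mM ADP for 1 h at room temperature, pH 7.2, before PKLight addition. Values are normalized to DMSO-only wells.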

[13] = target: Pyruvate kinase PKM (Homo sapiens) (UniProt P14618); test: qHTS Assay for Activators of Human Muscle Pyruvate Kinase (AID 954; active = well fitted curve in the direction sought with a large enough effect, not every such curve was filed as active;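 note: 0% = uninhibited enzyme and -100% = no enzyme or full thiadiazolimine inhibition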)
In short: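 Luminescence from a luciferase ATP-detection/stop reagent reported PKM2 activity. Reactions contained 0.1 nM purified human enzyme, 0.5 mM PEP, 0.1 mM ADP and 7 mM MgCl2 at pH 7.2, run 1 h at RT.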

[14] = target: Alpha-galactosidase A (Homo sapiens) (UniProt P06280); test: Counterscreen for Glucocerebrosidase Inhibitors: qHTS Assay for Human alpha-Galactosidase at pH 4.5 (AID 992); note: 0% is about no effect
In short: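 Enzyme at 2 nM final was combined with compound (0.7 nM to 77 uM) and 80 uM 4-methylumbelliferyl alpha-D-galactopyranoside in 50 mM citric acid, 0.005% Tween-20, pH 4.5. After 20 min at room temperature, fluorescence was read (Ex 365/Em 440 nm); AC50 came from Hill fits.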

[15] = target: alpha-glucosidase (Oryza sativa, rice) (UniProt Q653V4); test: Counterscreen for Glucocerebrosidase Inhibitors: qHTS Assay for Rice alpha-Glucosidase at pH 5.0 (AID 997);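 note: 0% = full activity with enzyme and -100% = basal without enzyme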
In short: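 Rice alpha-glucosidase (4 nM final) with 400 uM 4-methylumbelliferyl-alpha-D-glucopyranoside in citrate buffer pH 5.0, 20 min at room temperature, stopped at pH 10; fluorescence 365/440 nm, compounds 0.7 nM–77 uM, AC50 from Hill fits.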

[16] = Validation of Assay for Modulators of Lamin A Splicing (AID 1459; active = well fitted curve in the direction sought with a large enough effect in the signal ratio; the % refers to the signal ratio;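 note: cells exposed to compound for two days before reading; 0% is about no effect; ratio rise marks activators and ratio drop marks inhibitors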)
In short: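 S3 HeLa stably expressing lamin A-EGFP splicing minigene and DsRed2, 600 cells/well in Opti-MEM with 2% FBS, treated 48 h at 37C; laser-scanning cytometry gives GFP/RFP total intensity ratio; ancitabine positive control, 0.5% DMSO vehicle.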

[17] = qHTS Assay for Lipid Storage Modulators (AID 1519; calls by dose curve); conditions: Drosophila S3 cells, BODIPY lipid droplet/cell ratio, laser cytometry, cells loaded with oleic acid
In short: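 Cells seeded at 5,000 per well were treated with compounds over a concentration series and loaded with oleic acid (400 uM, as added). Lipid droplet fluorescence (488 nm excitation, 500-530 nm channel) was read by laser-scanning cytometry and normalized to 20 uM Triacsin C.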

Glucocorticoid receptor (Homo sapiens), sequence (P04150 whole entry, looked up, the tested form may be a part): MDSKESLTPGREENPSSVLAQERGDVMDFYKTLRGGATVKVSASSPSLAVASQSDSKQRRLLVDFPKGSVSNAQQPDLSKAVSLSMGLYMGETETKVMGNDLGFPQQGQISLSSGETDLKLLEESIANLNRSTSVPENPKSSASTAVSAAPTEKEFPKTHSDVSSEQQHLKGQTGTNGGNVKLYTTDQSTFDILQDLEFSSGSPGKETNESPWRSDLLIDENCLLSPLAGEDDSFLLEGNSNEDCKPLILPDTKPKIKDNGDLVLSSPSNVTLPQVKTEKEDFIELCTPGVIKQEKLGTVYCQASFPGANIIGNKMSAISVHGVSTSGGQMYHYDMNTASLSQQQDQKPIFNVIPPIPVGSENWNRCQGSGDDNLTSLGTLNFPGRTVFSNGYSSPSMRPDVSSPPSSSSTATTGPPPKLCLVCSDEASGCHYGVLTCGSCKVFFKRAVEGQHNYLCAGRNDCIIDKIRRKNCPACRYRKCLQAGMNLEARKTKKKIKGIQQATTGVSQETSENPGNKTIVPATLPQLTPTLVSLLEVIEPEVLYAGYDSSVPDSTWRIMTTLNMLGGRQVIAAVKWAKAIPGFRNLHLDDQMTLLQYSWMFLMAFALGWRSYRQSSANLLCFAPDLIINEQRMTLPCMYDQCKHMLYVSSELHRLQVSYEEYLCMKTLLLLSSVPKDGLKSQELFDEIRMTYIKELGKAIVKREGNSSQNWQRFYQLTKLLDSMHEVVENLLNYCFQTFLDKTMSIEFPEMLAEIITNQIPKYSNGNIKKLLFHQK
Alpha-galactosidase A (Homo sapiens), sequence (P06280 whole entry, looked up): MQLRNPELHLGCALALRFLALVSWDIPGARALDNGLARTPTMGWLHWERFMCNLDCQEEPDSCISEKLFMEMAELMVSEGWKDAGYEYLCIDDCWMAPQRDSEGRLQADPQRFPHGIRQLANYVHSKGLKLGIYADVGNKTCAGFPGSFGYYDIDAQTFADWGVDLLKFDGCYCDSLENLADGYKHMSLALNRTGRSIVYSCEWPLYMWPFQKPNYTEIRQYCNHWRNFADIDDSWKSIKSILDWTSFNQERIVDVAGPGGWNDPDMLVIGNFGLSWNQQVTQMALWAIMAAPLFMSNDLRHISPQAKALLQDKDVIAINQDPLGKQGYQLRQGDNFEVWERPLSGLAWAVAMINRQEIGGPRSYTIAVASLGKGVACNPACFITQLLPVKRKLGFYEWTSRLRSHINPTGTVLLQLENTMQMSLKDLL
Muscarinic acetylcholine receptor M1 (Rattus norvegicus), sequence (P08482 whole entry, looked up): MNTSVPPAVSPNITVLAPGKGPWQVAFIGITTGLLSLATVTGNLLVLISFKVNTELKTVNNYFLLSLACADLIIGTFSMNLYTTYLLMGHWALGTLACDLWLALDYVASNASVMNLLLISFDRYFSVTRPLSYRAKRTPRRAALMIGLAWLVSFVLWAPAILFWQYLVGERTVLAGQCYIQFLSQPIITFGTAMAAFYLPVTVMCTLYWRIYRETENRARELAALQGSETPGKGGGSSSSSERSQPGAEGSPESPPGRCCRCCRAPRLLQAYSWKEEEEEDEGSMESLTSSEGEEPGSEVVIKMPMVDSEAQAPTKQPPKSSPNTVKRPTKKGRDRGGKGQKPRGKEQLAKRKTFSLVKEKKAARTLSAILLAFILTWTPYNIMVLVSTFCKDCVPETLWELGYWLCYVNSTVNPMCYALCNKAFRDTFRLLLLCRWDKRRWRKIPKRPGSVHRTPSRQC
Pyruvate kinase PKM (Homo sapiens), sequence (P14618 whole entry, looked up): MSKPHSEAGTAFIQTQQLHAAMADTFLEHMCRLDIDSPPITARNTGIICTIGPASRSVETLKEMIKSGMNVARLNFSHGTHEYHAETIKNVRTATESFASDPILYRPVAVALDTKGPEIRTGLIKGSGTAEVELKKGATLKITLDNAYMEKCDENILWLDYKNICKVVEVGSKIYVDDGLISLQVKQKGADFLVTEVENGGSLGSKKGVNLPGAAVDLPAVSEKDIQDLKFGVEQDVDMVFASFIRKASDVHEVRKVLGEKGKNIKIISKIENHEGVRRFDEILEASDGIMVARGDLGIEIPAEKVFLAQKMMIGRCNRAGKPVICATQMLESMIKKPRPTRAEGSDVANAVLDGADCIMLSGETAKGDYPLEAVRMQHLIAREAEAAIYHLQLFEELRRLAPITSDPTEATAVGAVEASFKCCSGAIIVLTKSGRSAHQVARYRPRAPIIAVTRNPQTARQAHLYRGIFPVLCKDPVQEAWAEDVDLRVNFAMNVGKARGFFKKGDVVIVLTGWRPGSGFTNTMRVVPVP
Guanine nucleotide-binding protein G(i) subunit alpha-1 (Homo sapiens), sequence (P63096 whole entry, looked up): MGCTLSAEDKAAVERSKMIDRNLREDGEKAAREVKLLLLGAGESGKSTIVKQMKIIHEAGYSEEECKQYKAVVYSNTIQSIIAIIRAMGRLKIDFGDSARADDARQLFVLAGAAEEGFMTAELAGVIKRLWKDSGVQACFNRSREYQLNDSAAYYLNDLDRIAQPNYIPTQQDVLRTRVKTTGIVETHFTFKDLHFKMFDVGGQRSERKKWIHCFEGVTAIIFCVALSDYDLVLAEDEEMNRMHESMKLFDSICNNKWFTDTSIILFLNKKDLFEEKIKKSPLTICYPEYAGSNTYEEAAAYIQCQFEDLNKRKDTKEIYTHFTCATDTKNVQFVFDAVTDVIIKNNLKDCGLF
Cytochrome P450 1A2 (Homo sapiens), sequence (P05177 whole entry, looked up): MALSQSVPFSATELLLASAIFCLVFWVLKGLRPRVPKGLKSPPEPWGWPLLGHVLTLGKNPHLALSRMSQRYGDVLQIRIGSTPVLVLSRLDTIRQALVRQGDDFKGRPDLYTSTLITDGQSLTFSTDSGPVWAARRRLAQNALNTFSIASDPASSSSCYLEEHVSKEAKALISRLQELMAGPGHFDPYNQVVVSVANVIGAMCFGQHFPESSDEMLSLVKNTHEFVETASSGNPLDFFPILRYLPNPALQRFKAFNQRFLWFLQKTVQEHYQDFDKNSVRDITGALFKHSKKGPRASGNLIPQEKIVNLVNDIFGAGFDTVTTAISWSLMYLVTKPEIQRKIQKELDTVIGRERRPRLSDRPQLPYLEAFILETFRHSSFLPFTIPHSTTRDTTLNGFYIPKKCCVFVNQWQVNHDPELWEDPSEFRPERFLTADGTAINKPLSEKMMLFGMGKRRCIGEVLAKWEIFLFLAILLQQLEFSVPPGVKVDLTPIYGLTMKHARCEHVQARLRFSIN
Cytochrome P450 3A4 (Homo sapiens), sequence (P08684 whole entry, looked up): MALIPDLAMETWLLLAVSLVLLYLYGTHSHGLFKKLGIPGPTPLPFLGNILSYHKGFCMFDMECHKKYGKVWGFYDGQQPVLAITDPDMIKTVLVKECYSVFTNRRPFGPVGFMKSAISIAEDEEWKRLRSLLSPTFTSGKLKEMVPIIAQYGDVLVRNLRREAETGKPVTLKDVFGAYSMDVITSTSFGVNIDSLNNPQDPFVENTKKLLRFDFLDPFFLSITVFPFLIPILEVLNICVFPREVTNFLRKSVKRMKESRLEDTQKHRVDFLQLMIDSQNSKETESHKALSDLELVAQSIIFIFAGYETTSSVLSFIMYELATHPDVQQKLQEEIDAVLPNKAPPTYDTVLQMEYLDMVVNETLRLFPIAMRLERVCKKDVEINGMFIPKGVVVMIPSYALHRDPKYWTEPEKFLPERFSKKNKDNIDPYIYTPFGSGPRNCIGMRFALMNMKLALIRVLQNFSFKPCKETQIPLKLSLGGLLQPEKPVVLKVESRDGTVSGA
Pyruvate kinase (Leishmania mexicana), sequence (Q27686 2-499 E452W): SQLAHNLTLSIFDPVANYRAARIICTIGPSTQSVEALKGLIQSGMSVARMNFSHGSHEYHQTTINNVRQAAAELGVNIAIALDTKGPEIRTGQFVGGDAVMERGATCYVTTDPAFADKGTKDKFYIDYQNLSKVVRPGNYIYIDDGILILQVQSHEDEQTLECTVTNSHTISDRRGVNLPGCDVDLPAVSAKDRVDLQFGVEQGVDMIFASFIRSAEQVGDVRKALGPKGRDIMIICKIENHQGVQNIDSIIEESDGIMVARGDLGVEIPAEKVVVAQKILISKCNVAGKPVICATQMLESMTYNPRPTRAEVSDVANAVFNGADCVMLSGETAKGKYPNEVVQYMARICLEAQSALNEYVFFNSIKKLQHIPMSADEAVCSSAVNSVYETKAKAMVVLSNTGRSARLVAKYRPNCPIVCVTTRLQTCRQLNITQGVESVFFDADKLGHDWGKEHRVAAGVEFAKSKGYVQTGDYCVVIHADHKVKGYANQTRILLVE
3',5'-cyclic-AMP phosphodiesterase 4B (Homo sapiens), sequence (Q07343 whole entry, looked up): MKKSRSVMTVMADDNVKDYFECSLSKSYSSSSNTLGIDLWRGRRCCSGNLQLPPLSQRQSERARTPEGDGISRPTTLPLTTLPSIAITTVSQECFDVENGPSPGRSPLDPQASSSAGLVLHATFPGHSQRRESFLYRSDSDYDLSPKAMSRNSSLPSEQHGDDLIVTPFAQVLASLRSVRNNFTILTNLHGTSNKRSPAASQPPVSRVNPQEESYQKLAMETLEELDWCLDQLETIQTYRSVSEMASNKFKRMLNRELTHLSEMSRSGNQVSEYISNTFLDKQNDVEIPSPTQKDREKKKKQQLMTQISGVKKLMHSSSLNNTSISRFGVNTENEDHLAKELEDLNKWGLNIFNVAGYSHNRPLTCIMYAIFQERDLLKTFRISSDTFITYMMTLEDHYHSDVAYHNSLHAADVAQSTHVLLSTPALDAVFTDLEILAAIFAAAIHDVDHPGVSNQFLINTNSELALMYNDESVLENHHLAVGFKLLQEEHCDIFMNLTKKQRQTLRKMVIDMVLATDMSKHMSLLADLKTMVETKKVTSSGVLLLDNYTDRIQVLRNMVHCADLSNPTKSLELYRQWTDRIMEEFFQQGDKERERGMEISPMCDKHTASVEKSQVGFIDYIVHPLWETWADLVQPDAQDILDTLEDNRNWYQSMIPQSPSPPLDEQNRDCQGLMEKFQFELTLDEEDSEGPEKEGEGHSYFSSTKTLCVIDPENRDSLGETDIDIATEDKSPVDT

Cn1cnc2c(NC3CCCC3)ncnc21
active: Potency [2] 12.6 µM
inactive: activity change, negative = inhibition [1] -18% | activity change, negative = inhibition [3] -0.777% | activity, negative = inhibition [4] 11.1% | Potency [5] > 46 µM | Potency [6] > 46 µM | Potency [7] | Potency [8] | outcome [9] | Potency [10] | Potency [11] | Potency [12] | outcome [13] | outcome [14] | outcome [15] | outcome [16] | activity change, negative = inhibition ([17]; at 57.5 µM (top of the series)) -0.311%
-17.7%: max response ([17]; measured here: cell count channel max response)
